Source: PubChem BioAssay (National Center for Advancing Translational Sciences (NCATS))
FLuc counter = firefly luciferase modulation, counter-screen for miR-21 project; P08659; purified FLuc, Km substrates, luminescence inhibition; Potency, µM (doses to about 57.5 µM), for the others: at the highest dose activity change, negative = inhibition, actives largely listed as inhibitors; 360,000 compounds, 6.9% hits; AID 588342;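 further: plate controls were vehicle for no effect and reference inhibitor for full effect; nearly all actives have a fitted effect of over 55% in size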
Target sequence (P08659 whole entry, looked up): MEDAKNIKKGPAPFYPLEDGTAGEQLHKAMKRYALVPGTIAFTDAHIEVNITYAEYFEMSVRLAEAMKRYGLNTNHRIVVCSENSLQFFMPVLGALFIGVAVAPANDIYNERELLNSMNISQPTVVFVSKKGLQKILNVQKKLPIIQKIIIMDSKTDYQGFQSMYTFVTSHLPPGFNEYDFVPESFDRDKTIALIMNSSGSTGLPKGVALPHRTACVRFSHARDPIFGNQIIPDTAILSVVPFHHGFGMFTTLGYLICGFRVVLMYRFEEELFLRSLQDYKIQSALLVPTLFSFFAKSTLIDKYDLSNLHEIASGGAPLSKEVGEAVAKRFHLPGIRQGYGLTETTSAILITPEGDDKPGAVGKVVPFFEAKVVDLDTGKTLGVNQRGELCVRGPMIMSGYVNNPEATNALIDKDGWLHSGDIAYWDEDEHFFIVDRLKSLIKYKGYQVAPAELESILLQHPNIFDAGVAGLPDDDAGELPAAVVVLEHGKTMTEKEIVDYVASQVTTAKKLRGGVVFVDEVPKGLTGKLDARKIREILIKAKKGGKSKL
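Biochemical qHTS of compounds, final roughly 60 µM downward over six points, against 10 nM purified firefly luciferase using Km concentrations of substrates (10 uM D-luciferin, 10 uM ATP) in Tris acetate pH 7.5 buffer; luminescence output.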
SMN2 splice enh = enhancers of SMN2 splice variant expression | HEK293 SMN2-luciferase splicing reporter, luminescence, 30-36 h | Potency, µM (doses to about 46.1 µM), inactives show at the top dose activity change, positive = activation, most hits filed as activators | 210,000 compounds, 2.8% hits; further: % of control where 0% means no effect; nearly all actives have a fitted effect of over 55% in size
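qHTS luciferase splicing reporter: luminescence rises when SMN2 exon 7 is included in transfected HEK293 cells. Compound exposure lasted 30-36 h at 37C, with 4.5 mM final sodium butyrate as control, followed by a ONE-Glo read.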
ELG1 DNA repair = inhibitors of ELG1-dependent DNA repair in HEK293T cells. Potency, µM (series often up to 46.1 µM), for inactives: at the highest dose activity change, negative = inhibition, hits mostly inhibitors. HEK293T ELG1-luciferase reporter, luminescence, 16 h; DNA damage induced by 5-fluorouridine. 330,000 compounds, 2.3% hits; further: on the % scale 0 is the no-effect control and ±100 the full control effect; nearly all actives have a fitted effect of over 55% in size
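Reporter activity after DNA damage by 5-fluorouridine is monitored. Compound-treated cells incubate 16 hr at 37 °C, then ONE-Glo is added for 30 min before luminescence reading.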
ELG1 genotox = inducers of genotoxicity in HEK293T ELG1-luciferase cells; HEK293T ELG1-luciferase reporter, luminescence, 16 h; Potency, µM (top dose mostly 46 µM), without a hit: at the top dose activity change, positive = activation, actives largely listed as activators; 330,000 compounds, 1.3% hits; further: % of control where 0% means no effect; nearly all actives have a fitted effect of over 60% in size
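Reporter readout depends on ELG1 protein level, which increases with genetic stress. After 16 hr compound exposure at 37 °C, luciferase activity was quantified using ONE-Glo.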
NPC1 prom act = activators of NPC1 promoter; Huh7 NPC1 promoter luciferase reporter, 24 h; Potency, µM (titrated, usually from 9.22 µM), for inactives: top-dose activation, most hits filed as activators; 320,000 compounds, 2.4% hits; AID 485313; further: % of control where 0% means no effect; nearly all actives have a fitted effect of over 60% in size
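Huh7 cells stably carrying NPC1 promoter–luciferase, plated in Opti-MEM with 10% FBS for 2 h, were exposed to compound in DMSO for 24 h at 37 °C; luciferase reagent was added for 10 min and luminescence read.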
Rab9 prom act = activators of Rab9 promoter | 320,000 compounds, 2.8% hits | Huh7 Rab9 promoter-luciferase reporter, luminescence, 24 h | Potency, µM (titrated, usually from 9.22 µM), without a hit: at the top dose activation, negative = inhibition, actives largely listed as activators; further: % of control where 0% means no effect; nearly all actives have a fitted effect of over 60% in size
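Steps: seed 1500 Huh7 Rab9-luc cells per well, rest 2 h at 37 °C; add compound in DMSO; incubate 24 h; add luciferase reagent, 10 min ambient; read luminescence.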
The depositor's hits bear a star; [ ] = another dose, or the depositor's remark. A selection: hits, their analogues and other compounds. The true share with any hit is near 9.4%. The call rests on the fitted dose curve; in most records, active means well fitted curve in the direction sought with a large enough effect; inconclusive means small, poorly fitted or top-dose-only effect, or another doubt; inactive means no such curve, though single readings can be large; an effect the other way counts as inactive or inconclusive. Potency means the concentration at half of the fitted maximal effect.

What do the screens show for `CCCc1cc(C(=O)Nc2cccc([N+](=O)[O-])c2)cs1`?
FLuc counter: 10.7µM*; ELG1 DNA repair: inconclusive; ELG1 genotox: 13.9%; NPC1 prom act: inconclusive; Rab9 prom act: inconclusive

What do the screens show for `Cc1ccc(OCC(=O)OCc2cc(=O)n3nc(-c4cccs4)sc3n2)cc1C`?
FLuc counter: 0.7%

Results for CCOc1ccccc1NC(=O)Cn1ncc2c([nH]c3ccccc32)c1=O ?
FLuc counter: 0.0%

How did Nc1ccc2oc(-c3ccccc3Cl)nc2c1 do in these assays?
FLuc counter: 1.35µM*; SMN2 splice enh: 2.82µM*; ELG1 DNA repair: inconclusive; ELG1 genotox: 3.66µM*; NPC1 prom act: inconclusive; Rab9 prom act: 0.447µM*

What do the screens show for `COc1ccccc1N1CCN(/N=C/C(Cl)=C/c2ccccc2)CC1`?
FLuc counter: 5.36µM*; ELG1 DNA repair: inconclusive; ELG1 genotox: 10.2%; NPC1 prom act: 2.51µM*; Rab9 prom act: 3.16µM*

Results for O=C(C1=C[C@@H](c2coc3ccccc3c2=O)C[C@@H](OCc2ccc(CO)cc2)O1)N1CCN(Cc2ccc3c(c2)OCO3)CC1 ?
FLuc counter: -0.9%; ELG1 DNA repair: inconclusive; ELG1 genotox: -7.1%; NPC1 prom act: 0.6%; Rab9 prom act: -0.2%

What do the screens show for `COc1ccc(NC(=O)c2cnn(-c3ccccc3)c2C)cc1OC`?
FLuc counter: 10.7µM*; ELG1 DNA repair: inconclusive; ELG1 genotox: inconclusive; NPC1 prom act: 2.82µM*; Rab9 prom act: inconclusive

How did Cc1ccc(C(=O)/C=C/c2ccc(Br)cc2)o1 do in these assays?
FLuc counter: 2.39µM*; SMN2 splice enh: -5.4%; ELG1 DNA repair: inconclusive; ELG1 genotox: 10.4%; NPC1 prom act: -4.0%; Rab9 prom act: -1.9%

How did CCCCN(C)C(=O)Cn1cnc2sc(C)c(S(=O)(=O)N3CCC(C)CC3)c2c1=O do in these assays?
FLuc counter: -2.2%; SMN2 splice enh: -4.5%

Results for CN(C)c1ccc(N=Nc2ccccc2C(=O)OCC(=O)NCC2CCCCC2)cc1 ?
FLuc counter: 4.78µM*; SMN2 splice enh: 23.7%; ELG1 DNA repair: inconclusive; ELG1 genotox: -3.0%; NPC1 prom act: 8.4%; Rab9 prom act: 19.6%

Results for COc1ccc(-n2nc(C(=O)NCC(=O)N3CCN(c4ccc(F)cc4)CC3)c3ccccc3c2=O)c(OC)c1 ?
FLuc counter: 1.69µM*; ELG1 DNA repair: inconclusive; ELG1 genotox: 13.2%; NPC1 prom act: 16.9%; Rab9 prom act: 21.7%

How did O=C(CN1C(=O)C(c2ccc(F)cc2)=NC12CCCCCC2)Nc1ccc(F)c(Cl)c1 do in these assays?
FLuc counter: 3.1%; SMN2 splice enh: 9.7%

What do the screens show for `CCCCC(=O)Nc1cccc(-c2cn3ccsc3n2)c1`?
FLuc counter: 15.1µM*; SMN2 splice enh: 7.8%; ELG1 DNA repair: 21.4%; ELG1 genotox: 4.7%; NPC1 prom act: 25.8%; Rab9 prom act: 26.6%

How did O=C(/C=C/c1ccccc1)Nc1cc(NC(=O)/C=C/c2ccccc2)cc(C(=O)O)c1 do in these assays?
FLuc counter: 13.5µM*; ELG1 DNA repair: -15.4%; ELG1 genotox: -3.7%; NPC1 prom act: 10.5%; Rab9 prom act: 15.7%

How did C[C@@H]1C[C@H](Nc2ccccc2)c2ccccc2N1C(=O)c1cccnc1 do in these assays?
FLuc counter: 23.3%; SMN2 splice enh: -75.9%; ELG1 DNA repair: inconclusive; ELG1 genotox: -1.1%; NPC1 prom act: -2.7%; Rab9 prom act: 3.5%

What do the screens show for `CCc1ccc(CNC(=O)CCc2c(C)nn(-c3ccc(N4CCCC4)nn3)c2C)cc1`?
FLuc counter: -1.1%

What do the screens show for `COc1cccc(S(=O)(=O)Nc2ccc(C(=O)N3CCN(C(=O)c4ccco4)CC3)cc2)c1`?
FLuc counter: 2.2%; SMN2 splice enh: -33.3%; ELG1 DNA repair: 18.4µM*; ELG1 genotox: -4.5%; NPC1 prom act: -3.9%; Rab9 prom act: -0.2%

How did COc1ccc(OCc2ccc(-c3nc(C#N)c(N4CCC(C)CC4)o3)o2)cc1 do in these assays?
FLuc counter: -7.4%

How did NC(=O)[C@H]1CC2(CC(c3cccc(NC(=O)COc4ccc(Cl)cc4)c3)=NO2)CN1C(=O)c1ccccc1C(=O)c1ccccc1 (some centres not stated) do in these assays?
FLuc counter: inconclusive; ELG1 DNA repair: inconclusive; ELG1 genotox: -11.2%; NPC1 prom act: -3.2%; Rab9 prom act: -3.9%

Results for CC(=O)N1CCc2cc(NC(=O)c3ccc(C)cc3)ccc21 ?
FLuc counter: 3.79µM*; SMN2 splice enh: 11.2µM*; ELG1 DNA repair: inconclusive; ELG1 genotox: inconclusive; NPC1 prom act: inconclusive; Rab9 prom act: 0.562µM*

Results for Cc1cc(NC(=O)c2cccc3ccccc23)cc(C)c1OCC(=O)N1CCOCC1 ?
FLuc counter: inconclusive; SMN2 splice enh: -13.2%; ELG1 DNA repair: -25.1%; ELG1 genotox: -8.8%; NPC1 prom act: -0.7%; Rab9 prom act: -5.1%

How did CSc1ncc(C(=O)Nc2cc(Cl)ccc2C)c(-c2ccccc2)n1 do in these assays?
FLuc counter: -6.5%

What do the screens show for `Cc1ccc2oc(Nc3nc(C)cc(C)n3)nc2c1`?
FLuc counter: inconclusive; SMN2 splice enh: 4.2%; ELG1 DNA repair: inconclusive; ELG1 genotox: 8.9%; NPC1 prom act: inconclusive; Rab9 prom act: 3.16µM*

What do the screens show for `CCc1ccc2oc(-c3cccc(NC(=O)c4ccc(N5CCC(C)CC5)c([N+](=O)[O-])c4)c3)nc2c1`?
FLuc counter: 5.3%; SMN2 splice enh: 7.5%

How did Cc1ccc(C)c(NC(=O)CSc2nnc3[nH]c(=O)cc(-c4ccccc4)n23)c1 do in these assays?
FLuc counter: 0.953µM*

How did Cc1cc(C)cc(C(=O)Nc2cccnc2Cl)c1 do in these assays?
FLuc counter: -10.0%; ELG1 DNA repair: 11.1%; ELG1 genotox: 3.8%; NPC1 prom act: -4.4%; Rab9 prom act: 5.4%

How did CCOc1ccc(NC(=O)CCc2c(C)nn(-c3ccc(N4CCCCC4)nn3)c2C)cc1 do in these assays?
FLuc counter: 2.69µM*; ELG1 DNA repair: inconclusive; ELG1 genotox: inconclusive; NPC1 prom act: inconclusive; Rab9 prom act: 2.82µM*

Results for CC(=O)N1CCc2c(sc3c2c(=O)n(-c2ccccc2Cl)c(=O)n3C)C1 ?
FLuc counter: -2.7%

Results for O=C(CCCCCNC(=O)N1CCn2c1nc1ccccc12)NCc1ccccc1 ?
FLuc counter: inconclusive; ELG1 DNA repair: -21.5%; ELG1 genotox: -1.2%; NPC1 prom act: -0.2%; Rab9 prom act: -2.3%
